Source: PubChem BioAssay (NCI)
About 83,000 compounds went through this panel and 20% of them were active in at least one assay; those are over-represented in the sample as a whole.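 Activity criterion: percent growth below 10, measured after cells in 96-well plates were exposed to a single compound concentration for 48 hours.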 Unmarked numbers belong to inactive results. Calls of active or inactive are those of the source.

Experiments:
Experiment in all cases: NCI-60 one-dose screen, 48 h (100 = growth as untreated, 0 = no growth, -100 = all killed)
Conditions in all cases: 10 µM unless noted
HCT-15 colon = system: HCT-15 colon
HT29 colon = system: HT29 colon
SNB-75 CNS = system: SNB-75 CNS
U251 CNS = system: U251 CNS
PC-3 prostate = system: PC-3 prostate
SK-MEL-5 melanoma = system: SK-MEL-5 melanoma
UACC-62 melanoma = system: UACC-62 melanoma
LOX IMVI melanoma = system: LOX IMVI melanoma
SK-MEL-28 melanoma = system: SK-MEL-28 melanoma
SNB-19 CNS = system: SNB-19 CNS

SMILES | growth (HCT-15 colon) | growth (HT29 colon) | growth (SNB-75 CNS) | growth (U251 CNS) | growth (PC-3 prostate) | growth (SK-MEL-5 melanoma) | growth (UACC-62 melanoma) | growth (LOX IMVI melanoma) | growth (SK-MEL-28 melanoma) | growth (SNB-19 CNS)
C=CCCCCCCCCC(=O)[O-].C=CCCCCCCCCC(=O)[O-].[Zn+2] | 101% | 105% | 103% | 89% | 85.7% | 113% | 99.4% | 90.5% | 104% | 
Cc1ccc(N2COOC3(OOC2)C2CC4CC(C2)CC3C4)cc1 | 96.6% | 97.5% |  | 96.1% | 93.5% | 90.5% | 109% | -61.6% (active) | 103% | 106%
C1CCC([PH+](C2CCCCC2)C2CCCCC2[PH+](C2CCCCC2)C2CCCCC2)CC1.[Au].[CH-]1CCCCC1CC1CCCC[N-]1 (centres undefined) | -36.9% (active) | 1.89% (active) |  | -78.1% (active) | -22.2% (active) | -99.8% (active) | -71% (active) | -97.2% (active) | -70.5% (active) | -89% (active)
COC(=O)[C@@H](C)C[C@H](Cc1ccc(F)cc1)NC(=O)c1csc([C@@H](C[C@H](C(C)C)N(C)C(=O)[C@@H](NC(=O)[C@H]2CCCCN2C)C2CC2)OC(C)=O)n1 | 12.4% | 0.34% (active) |  | 5.77% (active) | 28.7% | -20.7% (active) | 43.3% | 23.9% | 59% | 36.5%
CC1=C(O)[C@@](C)(CCCCC[C@H](C)CCCCc2ccc(O)cc2)OOC1=O | 98.3% | 105% |  | 92.8% | 75.4% | 102% | 79.2% | 69.8% | 114% | 101%
C[N+]12CN3CN(CN(C3)C1)C2 | 110% | 99.3% |  | 100% | 81.3% | 112% | 104% |  | 106% | 
COc1ccc(NC([Se])=NC23CC4CC(CC(C4)C2)C3)cc1 | 9.68% (active) | 5.56% (active) |  | -31% (active) | 7.99% (active) | -85.5% (active) | -24.3% (active) | 3.59% (active) | 13.2% | 15.7%
NC(=O)C(Br)c1ccccc1 (centres undefined) | 58% | 86.2% |  | 86.8% | 94.3% | 82.9% | 88% | 56.8% | 97.2% | 90.6%
CCOP(=O)(Nc1ccc2c(c1)/C(=N/NC(N)=S)c1ccccc1-2)OCC | 96.5% |  | 80.6% | 94.8% | 94.4% | 84.4% | 77.7% | 88.9% | 116% | 94.5%
CCC1CN1CCCCN1CC1CC (centres undefined) | 88.5% | 98.2% |  | 99% | 98.5% | 99.5% | 97.2% | 97.7% | 90% | 99.3%
CC[S][Hg][Cl] | 104% |  |  | 99.6% | 103% | 106% | 103% | 88.1% | 111% | 106%
COC(=O)[C@@H](C)C[C@H](Cc1ccccc1)NC(=O)c1csc([C@@H](C[C@H](C(C)C)N(C)C(=O)C2(NC(=O)[C@H]3CCCCN3C)CCC2)OC(C)=O)n1 | 17.1% | 5.81% (active) |  | 6.93% (active) | 19.4% | -43.7% (active) | 40% | 12.7% | 57% | 73.2%
CC1(C)CN1P(=O)(N1CC1(C)C)N1CC1(C)C (centres undefined) | 112% | 120% |  | 98.2% | 99.1% | 117% | 98% |  | 99.5% | 105%
COC(=O)C12CC(NC(=O)c3csc([C@@H](C[C@H](C(C)C)N(C)C(=O)[C@@H](NC(=O)[C@H]4CCCCN4C)C(C)C)OC(C)=O)n3)(C1)C2 |  | 2.39% (active) | 47% | 20.7% | 23% | -38.8% (active) | 37.2% | 22.2% |  | 29.1%
Fc1ccc2c(c1)c(-c1nc(-c3c[nH]c4ncccc34)cs1)cn2CCN1CCOCC1 | 27.2% | 47.7% |  | 51.7% | 23.3% | 32.2% |  | 56.7% | 75.8% | 63.7%
CC[C@H](C)[C@H](NC(=O)[C@H]1CCCCN1C)C(=O)N(C)[C@H](C[C@@H](OC(C)=O)c1nc(C(=O)N[C@@H](Cc2ccccc2)C[C@H](C)C(=O)OC)cs1)C(C)C | 5.1% (active) | -3.46% (active) |  | 11.8% | 23.7% | -69.5% (active) | 43.6% |  | 53.6% | 31.4%
N#C[Se]Cc1cc(-c2ccccc2)n(-c2ccc(S(N)(=O)=O)cc2)n1 | 4.73% (active) | -27% (active) |  | -61.2% (active) | -13.1% (active) | -76.6% (active) | -9.79% (active) | -69.4% (active) | -58.8% (active) | -100% (active)
C[C@]12CCc3sc(-c4cccc(F)c4)nc3C1=CC[C@@H]1[C@@H]2CC[C@]2(C)C(=O)CC[C@@H]12 | -38.2% (active) | 5.21% (active) |  | 18.8% | 35% | 61.5% | 34.9% | 1.34% (active) | 48% | 60%
O=P(Oc1ccc(Cl)cc1)(N1CC1)N1CC1 | 88.7% | 72.5% |  | 82.6% | 76.1% |  | 58% | 83.1% | 98.3% | 91%
COc1ccc2c(c1)c(C1(O)CC(CSC#N)OC1=O)cn2C(=O)c1ccc(Cl)cc1 (centres undefined) | 98.7% | 110% |  | 102% | 96.2% | 111% | 88.6% | 97.8% | 150% | 99.3%
C[C@]12CCc3sc(NCCc4ccccc4)nc3C1=CC[C@@H]1[C@@H]2CC[C@]2(C)C(=O)CC[C@@H]12 | 22.5% | 34.3% |  | 60.1% | 38.8% | 66% | 75.6% | 70.2% | 83.3% | 80.2%
Oc1ccc2c3c1OC1[C@@H](O)CC[C@@]4(O)[C@@H](C2)N(CC2CCC2)CC[C@]314 (some centres undefined) | 99.2% | 98% |  | 96.8% | 94.1% | 92.5% | 108% |  | 106% | 109%
COc1cc2c(=O)n(C3CCCCCCC3)c3c4cc[nH]c4ncc3c2cc1OC | 62.4% | 66.8% |  | 12.7% | 65.8% |  | 89.1% | 41.5% |  | 55.2%
Brc1ccc2c(c1)c(-c1nc(-c3c[nH]c4ncccc34)cs1)cn2CCN1CCOCC1 | 35.5% | 57.8% |  | 52.8% | 30.3% | 51.3% |  |  | 94.5% | 71.6%
Cc1ccc(C(=O)NCCCOc2ccc(N3C(N)=NC(N)=NC3(C)C)cc2Cl)cc1S(=O)(=O)F | 102% | 59.4% |  | 37.6% | 28.5% | 32.9% | 30.1% | 26.7% | 104% | 72.2%
O=C(N/N=C\c1ccc(N(CCCl)CCCl)cc1)c1cccc([N+](=O)[O-])c1 | 98.7% |  | 60% | 73.9% | 89.1% | 93.9% | 77.9% | 83.4% | 108% | 77.3%
CCCC[C@H](NC(=O)[C@H]1CCCCN1C)C(=O)N(C)[C@H](C[C@@H](OC(C)=O)c1nc(C(=O)N[C@@H](Cc2ccccc2)C[C@H](C)C(=O)OCC)cs1)C(C)C |  | -16.4% (active) | 41.9% | 5.09% (active) | 17.5% | -26% (active) | 46.2% | 17.9% |  | 37.5%
O=C(CCl)c1ccc([N+](=O)[O-])o1 | -86.6% (active) | -14.3% (active) |  | 7.98% (active) | -23.8% (active) | 62.8% | 33% | -81.8% (active) | -64.6% (active) | 75.4%
COc1ccc(C/C(C)=C(\c2ccc(OCCN3CCOCC3)cc2)c2ccc(OC(=O)Cc3ccccc3)cc2)cc1 | -23.7% (active) | -89.7% (active) |  | -97.3% (active) | -1% (active) | -91.9% (active) | -87.7% (active) |  | -80.6% (active) | 13.8%
CCCCCCC(=O)NC1=C(N2CC2)C(=O)C(NC(=O)CCCCCC)=C(N2CC2)C1=O | 69% | 19.2% |  |  | 35.4% | 52.4% | 30.6% | 33.5% | 81.5% | 60.6%
